PubChem BioAssay (NCATS)
Records with an inconclusive call do not appear. A call without a number means that no potency is given here. The source made the active and inactive calls. Calls follow the shape of the dose curve; as a rule, active = well fitted inhibition curve with a large enough effect; inconclusive = small, poorly fitted or top-dose-only effect; inactive = flat fitted curve, though single readings scatter.

These compounds were tested against Calcium and integrin-binding protein 1 (Homo sapiens) (UniProt Q99828) (assay: Primary qHTS for Identification of Calcium Integrin Binding Protein 1 (CIB1) Competitor (AID 1508620;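 also: GST tagged CIB1 binding a fluorescein labelled alphaIIb integrin peptide tracer; top concentration of the series differs between compounds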)). Conditions: CIB1-GST / FITC-alphaIIb peptide fluorescence polarization; series mostly up to 57.7 µM.
In short: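 Fluorescence polarization competition: CIB1-GST (1 uM final) preincubated with compound 15 min at room temperature, then FITC-labeled alphaIIb peptide (100 nM final) added for another 15 min. Polarization read at Ex 480/Em 540.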

Calcium and integrin-binding protein 1 (Homo sapiens), sequence (Q99828 whole entry, looked up): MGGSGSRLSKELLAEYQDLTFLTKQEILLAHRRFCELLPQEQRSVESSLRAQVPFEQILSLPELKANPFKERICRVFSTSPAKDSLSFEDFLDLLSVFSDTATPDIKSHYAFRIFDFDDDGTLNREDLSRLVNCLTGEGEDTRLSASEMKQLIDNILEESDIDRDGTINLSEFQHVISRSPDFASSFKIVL

Question: Which Potency does the source give for COC1CC(=O)C23C(=O)NC(CC(C)C)C2C(C)C(C)=CC3/C=C(\C)CCC1O (centres undefined) here?
Answer: inactive

Question: COc1cc(-c2cccc(O)c2)cc2c1OCO2 was tested. Which Potency did it give?
Answer: inactive

Question: With CC(C)N(C[C@H]1O[C@@H](n2cnc3c(N)ncnc32)[C@H](O)[C@@H]1O)C1CC(CCc2nc3ccc(C(C)(C)C)cc3[nH]2)C1 (some centres undefined) as the compound, how does the Potency read?
Answer: inactive

Question: Which Potency does the source give for Cc1nn(C)c2c1C(c1ccc(C(F)(F)F)cc1)C(C#N)=C(N)O2 (centres undefined) here?
Answer: inactive

Question: For CCC(C)/C=C(C)/C=C/C1=CC2=C(Cl)C(=O)C(C)(OC(C)=O)C(=O)C2=CN1CCCC(=O)O (centres undefined), which Potency is on record?
Answer: inactive

Question: How did the Potency turn out when COC(=O)C1=CO[C@@H](O[C@@H]2O[C@H](CO)[C@@H](O)[C@H](O)[C@H]2O)[C@@H]2[C@@H](C(=O)OC)[C@@H](O)C(O)[C@H]12 (some centres undefined) was run?
Answer: inactive

Question: For C/C(=C\CCC(C(=O)O)C1CCC2(C)C3=C(CCC12C)C1(C)CCC(=O)C(C)(C)C1CC3)C(=O)O (centres undefined), which Potency is on record?
Answer: inactive

Question: Nc1ncnc2c1ncn2[C@H]1CCCO1 was tested. Which Potency did it give?
Answer: inactive

Question: C[C@@H]1C[C@H](O)/C=C/[C@H](O)[C@@H](O)CC(=O)O1 was tested. Which Potency did it give?
Answer: inactive

Question: For C=C1CCC(OC(C)=O)C2(C)CC3(O)OC(=O)C(C)=C3CC12 (centres undefined), which Potency is on record?
Answer: inactive

Question: With CC1(C)CCC2(C(=O)OC3OC(COC4OC(CO)C(O)C(O)C4O)C(O)C(O)C3O)CCC3(C)C(=CCC4C5(C)CCC(O)C(C)(C(=O)O)C5CCC43C)C2C1O (centres undefined) as the compound, how does the Potency read?
Answer: inactive

Question: How did the Potency turn out when C=C1CC23CC1(O)CCC2C1=CC2OC(=O)C(C)(C2O)C1C3C(=O)O (centres undefined) was run?
Answer: inactive

Question: For CC(=O)OC[C@]1(O)[C@H]2[C@H](OC(=O)CC(C)C)OC=C(CO[C@@H]3O[C@H](CO)[C@@H](O)[C@H](O)[C@H]3O)[C@H]2C[C@@H]1O, which Potency is on record?
Answer: inactive

Question: How did the activity change, negative = inhibition turn out when CC(C)(C)NCc1cc(Nc2ccnc3cc(Cl)ccc23)c2c(c1O)CCCC2 was run?
Answer: -3.89% [at 1.07 µM] (inactive)

Question: How did the Potency turn out when O=C(c1ccc(NS(=O)(=O)c2cccc3cccnc23)cc1)N1CCN(CC2CC2)CC1 was run?
Answer: inactive

Question: Which Potency does the source give for C=Cc1cc(O)cc2nc(-c3ccc(O)c(F)c3)oc12 here?
Answer: inactive

Question: With C/C(=C\CO)CC/C=C(\C)C(=O)O[C@H]1[C@H](OC2OC=C(C(=O)O)C3CCC(C)(O)C23)O[C@H](CO)[C@@H](O)[C@@H]1O (some centres undefined) as the compound, how does the Potency read?
Answer: inactive

Question: How did the Potency turn out when Cc1ccc(Sc2cncc3sc(C(N)=O)cc23)cc1 was run?
Answer: inactive

Question: For CC(=O)NC(CCC(=O)O)C(=O)NCCc1ccc(O)cc1 (centres undefined), which Potency is on record?
Answer: inactive

Question: For CC(=O)N1c2ccccc2C2(O)CC3C(=O)NC(CC(C)C)C(=O)N3C12 (centres undefined), which Potency is on record?
Answer: inactive

Question: For O=C(NCc1ccc(OC(F)(F)F)cc1)C1c2ccccc2C(=O)N1C1CCOCC1 (centres undefined), which Potency is on record?
Answer: inactive

Question: CC(C)C(=O)c1cn(CC(=O)COc2ccc(Oc3ccccc3)cc2)c2ccc(C(=O)O)cc12 was tested. Which Potency did it give?
Answer: inactive

Question: CC(C)[C@@H](C)/C=C/[C@@H](C)[C@H]1CC[C@H]2C3=CC=C4C[C@@H](O)CC[C@]4(C)[C@H]3CC[C@]12C was tested. Which Potency did it give?
Answer: inactive

Question: For OC[C@H]1O[C@@H](Oc2ccc3c(c2)OC[C@H]2c4cc5c(cc4O[C@@H]32)OCO5)[C@H](O)[C@@H](O)[C@@H]1O, which Potency is on record?
Answer: inactive

Question: Which Potency does the source give for C=C1CC2C3(C)C(OC(C)=O)CC(=O)OC(C)(C)C3C(O)C(OC(C)=O)C2(C)C2C(=O)OC(C)C(=O)C12C (centres undefined) here?
Answer: inactive

Question: C/C(=C/CCC(CO)C1CCC2(C)C3CCC4C(C)(C)C(OC5OC(CO)C(O)C(O)C5O)CC(O)C45CC35CCC12C)COC1OC(CO)C(O)C(O)C1O (centres undefined) was tested. Which Potency did it give?
Answer: inactive

Question: Which activity change, negative = inhibition does the source give for CCC/C=C/C(=O)O[C@H]1CC(C)(C)CC2[C@]13[C@H](O)O[C@@]21CCC2[C@@]4(C)CC[C@H](O[C@@H]5O[C@H](C(=O)O)[C@@H](O)[C@H](O[C@@H]6O[C@H](CO)[C@H](O)[C@H](O)[C@H]6O[C@@H]6O[C@@H](C)[C@H](O)[C@@H](O)[C@H]6O[C@@H]6OC[C@](O)(CO)[C@H]6O)[C@H]5O[C@@H]5O[C@H](CO)[C@H](O)[C@H](O)[C@H]5O)C(C)(C)C4CC[C@@]2(C)[C@]1(C)C[C@H]3OC(C)=O (some centres undefined) here?
Answer: -7.58% [at 12.4 µM] (inactive)

Question: How did the Potency turn out when CC1(C)CCC(C)(C)c2cc3c(cc21)Sc1ccccc1N=C3c1ccc(C(=O)O)cc1 was run?
Answer: inactive

Question: For CC1OC(OC2C(CO)OC(OCC3OC(OC(=O)C45CCC(C)(C)CC4C4=CCC6C7(C)CCC(OC8OC(C(=O)O)C(O)C(OC9OC(CO)C(O)C(O)C9O)C8O)C(C)(C)C7CCC6(C)C4(C)CC5)C(O)C(O)C3O)C(O)C2O)C(O)C(O)C1O (centres undefined), which activity change, negative = inhibition is on record?
Answer: 0.696% [at 12.4 µM] (inactive)

Question: With CC/C=C\C[C@H]1C(=O)C=C[C@@H]1CCCCCCCC(=O)O as the compound, how does the Potency read?
Answer: inactive

Question: CC1CCC2C(C)(C)C(O)CCC2(C)C12Cc1c(O)cc3c(c1O2)CN=C3N (centres undefined) was tested. Which Potency did it give?
Answer: inactive

Question: For C/C=C/C1=CC2=CC(=O)C(C)(O)C(OC(=O)c3c(C)cc(O)cc3O)C2CO1 (centres undefined), which Potency is on record?
Answer: inactive

Question: For C[C@H](NCc1ccc(OCc2ccccc2F)cc1)C(N)=O, which Potency is on record?
Answer: inactive

Question: Which Potency does the source give for CC(C)CC(=O)O[C@@H]1OC=C(CO[C@@H]2O[C@H](CO[C@@H]3O[C@H](CO)[C@@H](O)[C@H](O)[C@H]3O)[C@@H](O)[C@H](O)[C@H]2O)[C@H]2C[C@H](O)[C@@H](CO)[C@@H]12 here?
Answer: inactive

Question: With COc1ccc(/C=C/C(=O)O[C@H]2[C@@H]3C=CO[C@@H](O[C@@H]4O[C@H](CO)[C@@H](O)[C@H](O)[C@H]4O)[C@@H]3[C@@]3(CO)O[C@@H]23)cc1O as the compound, how does the Potency read?
Answer: inactive

Question: Which Potency does the source give for CC(=O)OC[C@@]12[C@H](O)C[C@]3(C)C(=CCC4[C@@]5(C)CC[C@H](O[C@@H]6O[C@H](C(=O)O)[C@@H](O[C@@H]7O[C@H](CO)[C@@H](O)[C@H](O)[C@H]7O)[C@H](O)[C@H]6O[C@@H]6O[C@H](CO)[C@@H](O)[C@H](O)[C@H]6O)[C@](C)(CO)C5CC[C@]43C)[C@@H]1CC(C)(C)[C@@H](OC(C)=O)[C@@H]2O (some centres undefined) here?
Answer: inactive

Question: How did the Potency turn out when COc1c2c(c(C)c3c1C(=O)OC3)O[C@@]1(C)C[C@@H](O)[C@]34O[C@](OC)(CC[C@]3(C)[C@H]1C2)OC4(C)C was run?
Answer: inactive

Question: How did the Potency turn out when COc1ccc(/C=C/C(=O)O[C@@H]2[C@@H](OC(C)=O)[C@@H](OC(C)=O)[C@H](O[C@H]3[C@@H]4C=CO[C@@H](O[C@@H]5O[C@H](CO)[C@@H](O)[C@H](O)[C@H]5O)[C@@H]4[C@@]4(CO)O[C@@H]34)O[C@H]2C)cc1O was run?
Answer: inactive

Question: Which Potency does the source give for COc1cc(COC2OC(CO)C(O)C(O)C2O)cc(OC)c1O (centres undefined) here?
Answer: inactive
